ALOX12 inh – Primary qHTS assay for inhibitors of human arachidonate 12S-lipoxygenase (ALOX12): Round 2. purified 12hLO, xylenol orange hydroperoxide absorbance. Potency, µM (titrated, usually from 108 µM), for the others: at the highest dose activity change, negative = inhibition, hits mostly inhibitors. 1.1% of 580,000 active. AID 1671190, 2021; note: % is set by controls: 0 for no effect and ±100 for the full control effect
Target sequence (P18054 whole entry, looked up): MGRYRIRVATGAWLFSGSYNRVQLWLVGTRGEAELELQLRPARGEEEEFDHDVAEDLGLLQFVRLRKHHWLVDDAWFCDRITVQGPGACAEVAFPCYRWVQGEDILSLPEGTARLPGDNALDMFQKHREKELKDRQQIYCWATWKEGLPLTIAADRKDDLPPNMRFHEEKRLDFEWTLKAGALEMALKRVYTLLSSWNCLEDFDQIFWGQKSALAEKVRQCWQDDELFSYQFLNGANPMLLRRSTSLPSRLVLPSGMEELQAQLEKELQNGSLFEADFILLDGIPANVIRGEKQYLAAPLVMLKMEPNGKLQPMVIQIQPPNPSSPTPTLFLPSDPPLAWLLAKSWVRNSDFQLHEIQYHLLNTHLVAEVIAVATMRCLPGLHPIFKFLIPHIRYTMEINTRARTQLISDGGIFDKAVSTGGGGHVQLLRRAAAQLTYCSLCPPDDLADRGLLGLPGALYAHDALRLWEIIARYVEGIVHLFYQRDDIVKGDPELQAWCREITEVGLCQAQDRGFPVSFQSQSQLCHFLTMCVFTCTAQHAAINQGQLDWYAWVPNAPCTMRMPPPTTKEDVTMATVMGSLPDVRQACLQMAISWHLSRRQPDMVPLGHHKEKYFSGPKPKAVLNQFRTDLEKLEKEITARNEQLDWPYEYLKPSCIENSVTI
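Purified human 12hLO at 150 nM in 25 mM Hepes, 0.01% Triton X-100, pH 7.0, preincubated 15 min at room temperature with compound. Reaction started with 40 uM arachidonic acid, 30 min at room temperature. Hydroperoxide measured by Fe-xylenol orange, 573/405 nm absorbance ratio.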
SW480 rereplic – A quantitative high throughput screen for small molecules that induce DNA re-replication in SW480 colon adenocarcinoma cells. 1.8% of 340,000 active. SW480 DNA re-replication, Hoechst DNA content imaging, 48 h. Potency, µM (highest dose often 46.1 µM), for the others: at the highest dose re-replication activation, actives largely listed as activators; note: % of control where 0% means no effect; nearly all actives have a fitted effect of over 55% in size
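Cells (250 per well) received 23 nL compound or DMSO by pin tool and were kept 48 hr at 37 C, 5% CO2. Nuclei were then stained with Hoechst for 40 min and scanned for DNA content.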
KB-V1 MDR tox – qHTS assay for MDR1-selective chemotherapeutics: Primary screen using the drug-selected MDR subline cells KB-V1. KB-V1 MDR cells viability, CellTiter-Glo, 72 h. Potency, µM (highest dose often 46.1 µM), usual class: cytotoxic. 3.4% of 400,000 active; note: % is set by controls: 0 for no effect and ±100 for the full control effect; nearly all actives have a fitted effect of over 60% in size
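Readout: CellTiter-Glo luminescence, 10 min after addition. Cells: KB-V1 MDR subline, 72 h at 37 degrees C with compound. Analysis: corrected, normalized data fitted to concentration-effect curves.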
PINK1 modulator – A Quantitative High throughput Screen to Identify Chemical Modulators of PINK1 Expression; 0.2% of 410,000 active; Potency, µM (series often up to 76.6 µM), without a hit: at the highest dose activation (PINK1 increase), actives largely listed as activators; PINK1 immunofluorescence, high-content cytometry, 24 h; active = well fitted activation curve with a large enough effect; inconclusive = small, poorly fitted or top-dose-only effect; cell line not stated here; note: % of control where 0% means no effect; nearly all actives have a fitted effect of over 65% in size
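Stable cell line treated 24 h with compounds at 5 concentrations (CCCP controls), then fixed and immunostained for PINK1 plus nuclear and cell stains; PINK1 immunofluorescence quantified by laser-scanning microplate cytometry.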
KB-3-1 tox – qHTS assay for MDR1-selective chemotherapeutics: Primary screen using the parental adenocarcinoma cell KB-3-1 | KB-3-1 viability, CellTiter-Glo ATP luminescence, 72 h | Potency, µM (highest dose often 46.1 µM), actives largely listed as cytotoxic | 1.4% of 400,000 active | AID 1347075, 2019; note: % is set by controls: 0 for no effect and ±100 for the full control effect; nearly all actives have a fitted effect of over 60% in size
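Cytotoxicity measured as CellTiter-Glo luminescence after 72 h at 37 C. Compound titrations were pinned onto drug-naive KB-3-1 parental adenocarcinoma cells grown in DMEM with 10% FBS, and normalized data fitted to concentration-response curves.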
MCF10A rereplic – A quantitative high throughput screen for small molecules that induce DNA re-replication in MCF 10a normal breast cells; MCF 10A DNA re-replication, Hoechst nuclear intensity, 48 h; Potency, µM (highest dose often 46.1 µM), inactives show at the top dose activity, positive = re-replication, actives largely listed as activators; 2.9% of 350,000 active; AID 624296, 2012; note: % of control where 0% means no effect; nearly all actives have a fitted effect of over 50% in size
* hit, by the source's call; i = inactive; ? = inconclusive; nt = not tested or not shown; [ ] = remark or other dose. An excerpt weighted towards active compounds, which were near 5.8% of everything screened. Unless noted, calls come from the whole dose curve; as a rule, active = well fitted curve in the direction sought with a large enough effect; inconclusive = small, poorly fitted or top-dose-only effect, or another doubt; inactive = no such curve, though single readings can be large; an effect the other way counts as inactive or inconclusive. Potency is the fitted concentration of half-maximal effect.

SMILES | ALOX12 inh | SW480 rereplic | KB-V1 MDR tox | PINK1 modulator | KB-3-1 tox | MCF10A rereplic
COC(=O)C1=C(C)N(CCc2ccccc2)C(=O)C1(NS(=O)(=O)c1ccc(NC(C)=O)cc1)C(F)(F)F (stereo unspecified) | -14.2% | 3.26µM* | i | 9.8%[38.3 µM] | i | 14.6µM*
O=C(NCCn1nc(-c2ccccc2)ccc1=O)c1ccc(Br)cc1 | 48.0% | nt | nt | nt | nt | nt
O=C(/C=C/Nc1ccc([N+](=O)[O-])cc1Br)c1cccc2ccccc12 | -12.6% | ? | i | ? | 23.1µM* | 2.5%
CONC(=O)COc1ccc(C#N)cc1 | 6.8% | nt | nt | nt | nt | nt
CCOC(=O)C1=CCN(S(=O)(=O)c2ccc(F)cc2)C1c1cccc(Cl)c1 (stereo unspecified) | -17.6% | nt | 8.2µM* | 1.8% | ? | nt
C=CCOc1ccc(C2NC(=S)NC3=C2CCc2ccccc23)cc1 (stereo unspecified) | ? | -4.6% | i | -0.5% | i | ?
CCOC(=O)/C(C#N)=C/Nc1ccsc1C(=O)OC | 5.9% | 11.5% | i | -0.1% | i | 4.6%
COc1ccc(C(CNC(=O)COc2ccccc2C)N2CCOCC2)cc1 (stereo unspecified) | 1.0% | 2.5% | 18.4µM* | ? | i | -0.1%
CNc1nc2cc([N+](=O)[O-])c([N+](=O)[O-])cc2nc1NC | -23.5% | -3.1% | i | 4.9% | 8.2µM* | 25.1%
Cc1cccc(C)c1NC(=O)COC(=O)C1Cc2ccccc2CN1C(=O)c1ccccc1 (stereo unspecified) | -0.4% | 0.0% | 8.2µM* | 0.5% | i | 0.1%
COC(=O)c1c(NC(=O)c2ccccc2)sc(Cc2ccccc2)c1C | -0.6% | 9.9% | 13µM* | 2.2% | i | ?
CCC(CC)C(CNC(=O)c1cccc(Cl)c1Cl)N1CCOCC1 (stereo unspecified) | -2.9% | nt | nt | nt | nt | nt
Cc1ccc(CNC(=S)NCCN(C)C)cc1 | -10.3% | nt | nt | nt | nt | nt
CC(C)n1c(O)c(N=NC(=O)CNC(=O)Cc2ccc(Cl)cc2)c2ccccc21 | -0.8% | -4.1% | i | -1.0% | i | -16.6%
CCc1nn2cc(C(=O)c3ccccc3O)cnc2c1-c1ccc(F)cc1 | -8.6% | 3.8% | ? | 25.3% | i | ?
Cc1cnc(NC(=O)C(C)(C)Oc2cc(Cl)ccc2Cl)s1 | 36.8% | nt | nt | nt | nt | nt
COc1ccc(Cl)cc1N1C(=O)[C@@H]2C[C@@H](NC(=O)Cc3cccs3)CCN2C1=O | -2.2%[176 µM] | nt | nt | nt | nt | nt
Cc1cc(C(=O)N(C)Cc2c(F)cccc2Cl)c2ccccc2n1 | -19.8% | 25.3% | i | 0.4% | i | -4.4%
CN(C)S(=O)(=O)c1ccc(-c2cn3ccccc3n2)cc1 | -21.6% | -1.8% | 16.4µM* | 0.5%[38.3 µM] | i | 3.5%
Cn1cccc1C(=O)N1CCC2(CC1)C(=O)NCN2Cc1ccc(Cl)cc1 | 26.4% | nt | nt | nt | nt | nt
N#Cc1nc(-c2ccccc2F)oc1NCc1ccccc1Cl | -28.2% | nt | nt | nt | nt | nt
CCCCCOC(=O)Cn1c(=O)c2c(nc(N3CCOCC3)n2C)n(C)c1=O | 3.8% | -16.7% | 16.4µM* | 1.6%[38.3 µM] | i | 19.6%
CCOc1ccccc1NC(=O)COC(=O)c1sc2cc(F)ccc2c1Cl | -1.7% | nt | nt | nt | nt | nt
O=C1CO[C@H]2CN(c3ncccn3)C[C@H]2N1CC1CCCCC1 | 28.2µM* | nt | nt | nt | nt | nt
COc1cc(C2NC(=O)NC(C)=C2C(=O)OCc2ccc(C)cc2)cc(OC)c1O (stereo unspecified) | -0.9% | 15.7% | i | nt | i | 7.31µM*
SMILES | ALOX12 inh | SW480 rereplic | KB-V1 MDR tox | PINK1 modulator | KB-3-1 tox | MCF10A rereplic
O=C(O)Cn1ccc2cc(OCCc3cccc(-c4cccc(F)c4)c3)cnc21 | 50.1µM* | nt | nt | nt | nt | nt
CC(C)C[C@H](NC(=O)c1nc[nH]c1C(=O)N[C@@H](CCCCNC(=O)OC(C)(C)C)C(=O)OC(C)(C)C)C(=O)OC(C)(C)C | -4.0% | ? | ? | 3.4% | 16.4µM* | -0.1%
O=C(c1ccc(Br)cc1)c1sc(N2CCOCC2)nc1-c1ccccc1 | 2.6% | 10.7% | ? | -0.2% | ? | 16.4µM*
CCCN1CCOC(CC(=O)Nc2ccc([N+](=O)[O-])cc2)C1=O (stereo unspecified) | -15.9% | 1.1% | i | 0.2% | i | 0.5%
COc1ccc(S(=O)(=O)N2CCCC2CNC(=O)C(=O)NCCc2ccccc2)cc1 (stereo unspecified) | -4.2% | ? | 4.61µM* | ? | 8.2µM* | ?
CC(C)c1cc(C(=O)NNC(=S)NCc2ccco2)c(O)c(C(C)C)c1 | 35.5µM* | -1.6% | i | ? | i | ?
CCN1C(=O)c2cccc3c(S(=O)(=O)Nc4ccccc4OC)ccc1c23 | -1.1% | 1.2% | 16.4µM* | 7.8% | ? | ?
C=CCn1c(Cc2cccs2)nnc1SCC(=O)c1ccc2ccccc2c1 | 10.1% | 27.4% | ? | 8.8%[38.3 µM] | i | 11.6µM*
CCOC(=O)C(=O)NNc1cccc(C)c1C | ? | -77.7% | i | 0.8% | i | 8.2µM*
COc1cc(CN2CCCCC23Cc2ccccc2CNC3=O)cc(OC)c1 (stereo unspecified) | -1.8%[6.33 µM] | nt | nt | nt | nt | nt
CCCCOc1ccccc1C1C(C(=O)OC)=C(C)N(C)C(C)=C1C(=O)OC | -17.4% | 8.3% | 9.2µM* | 2.2% | i | 17.1%
CCCCCc1c(-c2cccc(Cl)c2)ncn1CCc1ccccc1OC | -20.1% | nt | ? | 8.0% | i | nt
CCc1noc(C)c1C(=O)N1CC(C)SC1=Nc1ccc(Cl)cc1 (stereo unspecified) | 135.6% | 1.0% | 16.4µM* | 0.5% | i | 7.8%
O=C(COC(=O)CSc1ccc2ccccc2c1Br)NCc1ccco1 | 2.7% | nt | nt | nt | nt | nt
COC(=O)c1c(C)oc2ccc(N(C(=O)c3ccncc3)S(=O)(=O)c3ccc(Br)cc3)cc12 | -25.0% | nt | i | 4.1% | i | nt
O=C(Nc1ccc(C(=O)N(Cc2ccccc2)C2CC2)cc1)c1cccs1 | 10.5% | nt | nt | nt | nt | nt
O=C(NC12CC3CC(CC(C3)C1)C2)c1ccc(Br)o1 | 37.5% | 2.6% | i | 3.0% | i | ?
